In PubChem BioAssay (NCI):
Several values for one entry are separate records, joined by “and”; a condition that tells them apart may be missing. Equal entries are not always repeated. About 83,000 compounds went through this panel and 20% of them were active in at least one assay; those are over-represented in the sample as a whole.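 The endpoint reported here, percent growth, reads 100 for growth as untreated, 0 for no net growth and -100 for all cells dead.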 Activity calls are given as the source filed them. Rule for the calls: active = growth percent below 10; inactive = the rest.

These compounds were tested on HL-60(TB) leukemia (assay: NCI-60 one-dose screen, 48 h (100 = growth as untreated, 0 = no growth, -100 = all killed)). Conditions: 10 µM unless noted.

SMILES | growth
COC(=O)Nc1nc2ccc(C(=O)c3ccccc3)cc2[nH]1 | 7.13% (active) and -59.3% (active) and -3.38% (active)
FC(F)(F)c1ccc2c(c1)N(CCCN1CCN(C3CC3)CC1)c1ccccc1S2 | 25.6% (inactive)
COc1ccc(/C=N/NC(=O)Cn2c(Cc3cccc4ccccc34)nc3ccccc32)cc1 | 93.2% (inactive)
O=c1[nH]c2ccccc2n1C1CCN(CCOc2ccccc2)CC1 | 50% (inactive)
CCCCOC(=O)OCc1cc(=O)c(O)co1 | 95.2% (inactive)
CCc1ccccc1NC(=O)/C(C#N)=C/c1ccc(OC)cc1 | 138% (inactive)
CN(C)CCCn1c(=O)c2cc([N+](=O)[O-])ccc2c2cnc3[nH]ccc3c21 | 90.4% (inactive)
CN1C(=O)C(N=Nc2ccc([N+](=O)[O-])cc2)SC1=S (stereo not given) | -4.43% (active) and -10.4% (active)
CCN(CC)CCCC(C)Nc1c2ccc(Cl)cc2nc2ccc(O)cc12 (stereo not given) | 45.7% (inactive)
CCN(CC)CCC(CNc1c2ccc(Cl)cc2nc2ccc(OC)cc12)c1ccccc1 (stereo not given) | 28.7% (inactive)
CN(CC(=O)Nc1nc2ccccc2[nH]1)S(=O)(=O)c1ccc(Cl)cc1 | 90% (inactive)
COc1cccc(/C=N/Nc2nc3ccccc3s2)c1OC | 49.9% (inactive)
c1ccc(-c2ccc3ccccc3c2)cc1 | 109% (inactive)
O=C1CC(N2C(=O)/C(=C/C(Cl)=C\c3ccc([N+](=O)[O-])cc3)SC2=S)C(=O)N1c1ccc(Cl)cc1 (stereo not given) | 21.3% (inactive)
CCN1C(=O)/C(=c2\sc3n(c2=O)C2C(NN=3)N(CC)C(=S)N2CC)c2ccccc21 (stereo not given) | 87.4% (inactive)
COc1ccc(COC=O)cc1 | 103% (inactive)
COC(=O)/C=C1/SC(=Nc2ccc(C)cc2)N(CCc2c[nH]c3ccc(O)cc23)C1=O | 49.3% (inactive)
COc1ccccc1CNC(=O)C1c2ccccc2C(=O)N(CC(C)C)C1c1cccs1 (stereo not given) | 67.9% (inactive)
COc1cc(N=C2C(=O)N(Cc3ccccc3)c3ccccc32)cc(OC)c1OC | 69.9% (inactive)
COc1ccc(C(=O)Nc2ncc(Cc3cccc(Cl)c3)s2)cc1OC | 11.1% (inactive)
Cc1c2c(cc3c1[nH]c1ccccc13)C=NCC2 | 93.3% (inactive)
CC(=O)c1ccc(N2C(=O)c3ccc(Oc4ccccc4)cc3C2=O)cc1 | 105% (inactive)
COc1cc(-c2cc3ncccc3c3nc(N)c4cccnc4c23)cc(OC)c1OC | 6.71% (active)
COC1C(OC(N)=O)C(O)C(Oc2ccc3c(O)c(NC(=O)c4ccc(O)c(CC=C(C)C)c4)c(=O)oc3c2C)OC1(C)C (stereo not given) | 74% (inactive) and 106% (inactive)
CCCCCCCCCCCCCCCCSC(=NCC)NCC | -59.1% (active)
